Measured values reported in PubChem BioAssay (EPA / NIEHS).
Calls of active or inactive are those of the source. How the source made its calls: active means hit-call score of the fitted dose curve at least 0.9, where 1 is the maximum; inactive means score below 0.9.

These compounds were tested on Transforming Growth Factor (TGFB1), TGFB1 (gene 7040) (assay: LTEA_HepaRG_TGFB1: Life Technologies and Expression Analysis (LTEA) Assay for Transforming Growth Factor (TGFB1) Transporter using HepaRG (AID 2283533)). Conditions: mRNA level, 48 h; actives raise or lower the signal.
Procedure, shortened: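 Differentiated human HepaRG cells in serum-free induction medium were exposed in duplicate for 48 h to eight concentrations (top 100 uM, half-log steps, 0.5% DMSO). TGFB1 mRNA was quantified by qRT-PCR, normalized to ACTB, GAPDH, POLR2A, and fitted bidirectionally against DMSO.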
For `CCN(CC)CCNc1ccc(CNC=O)c2sc3ccc(OC)cc3c(=O)c12`, the outcome was “inactive”. For `N#C[C@@H]1CC(F)(F)CN1C(=O)CNC1CC2CCC(C1)N2c1ncccn1` (some centres not stated), the outcome was “inactive”. For `CN(C)C=O`, the outcome was “inactive”. With `O=C(OCCOCCOC(=O)c1ccccc1)c1ccccc1` the outcome was “inactive”. For `CCCCCCCCC(=O)O`, the outcome was “inactive”. With `CC[C@H](c1ccc(O)cc1)[C@@H](CC)c1ccc(O)cc1` the AC50 was 79.5 µM (active). For `O=[N+]([O-])c1ccc(O)cc1`, the outcome was “inactive”. For `CCCCOCCO`, the outcome was “inactive”. In the case of `OCCC(F)(F)C(F)(F)C(F)(F)C(F)(F)C(F)(F)C(F)(F)F`, the outcome is reported as “inactive”. With `CCC(C)(C)C1CCC(O)CC1` (configuration not stated) the outcome was “inactive”. `NC(=O)N1C(=O)C(C(=O)c2cc(Cl)cs2)c2cc(F)c(Cl)cc21` (configuration not stated) was tested, and the outcome was “inactive”. In the case of `CCCCCCC(=O)O`, the outcome is reported as “inactive”. In the case of `ClC1=C(Cl)C(Cl)(Cl)C(Cl)=C1Cl`, the outcome is reported as “inactive”. For `O=C(O)Cc1cc(I)c(Oc2cc(I)c(O)c(I)c2)c(I)c1`, the AC50 was 56.4 µM (active). `CCCCCCCCOC(=O)CCCCCCCCC(=O)OCCCCCCCC` was tested, and the outcome was “inactive”. With `Oc1cccc(O)c1` the outcome was “inactive”. In the case of `CCc1ccc(CCOc2ccc(CC3SC(=O)NC3=O)cc2)nc1` (configuration not stated), the outcome is reported as “inactive”. In the case of `OCCC(F)(F)C(F)(F)C(F)(F)C(F)(F)C(F)(F)C(F)(F)C(F)(F)C(F)(F)F`, the outcome is reported as “inactive”. With `CC(C)CCCCCCOC(=O)CCCCC(=O)OCCCCCCC(C)C` the outcome was “inactive”.

These compounds were tested on TIMP1, TIMP1 (gene 7076) (assay: LTEA_HepaRG_TIMP1: Life Technologies and Expression Analysis (LTEA) Assay for TIMP1 using HepaRG (AID 2283534;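 on outcome: TaqMan qRT-PCR signal normalized to ACTB GAPDH and POLR2A housekeeping genes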)). Conditions: mRNA level, 48 h; actives raise or lower the signal.
Procedure, shortened: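 Differentiated human HepaRG cells in serum-free induction medium were exposed 48 h to chemicals (8 half-log concentrations, top 100 uM, 0.5% DMSO). TIMP1 mRNA was quantified by TaqMan qRT-PCR, normalized to ACTB/GAPDH/POLR2A; bidirectional fit versus DMSO.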
For `CCN(CC)CCNc1ccc(CNC=O)c2sc3ccc(OC)cc3c(=O)c12`, the outcome was “inactive”. With `N#C[C@@H]1CC(F)(F)CN1C(=O)CNC1CC2CCC(C1)N2c1ncccn1` (some centres not stated) the outcome was “inactive”. In the case of `CN(C)C=O`, the outcome is reported as “inactive”. `O=C(OCCOCCOC(=O)c1ccccc1)c1ccccc1` was tested, and the outcome was “inactive”. With `CCCCCCCCC(=O)O` the outcome was “inactive”. For `CC[C@H](c1ccc(O)cc1)[C@@H](CC)c1ccc(O)cc1`, the outcome was “inactive”. For `CC(C)(C)c1ccc(O)c(C(C)(C)C)c1`, the outcome was “inactive”. `O=[N+]([O-])c1ccc(O)cc1` was tested, and the outcome was “inactive”. With `CCCCOCCO` the outcome was “inactive”. For `OCCC(F)(F)C(F)(F)C(F)(F)C(F)(F)C(F)(F)C(F)(F)F`, the outcome was “inactive”. In the case of `CCC(C)(C)C1CCC(O)CC1` (configuration not stated), the outcome is reported as “inactive”. For `NC(=O)N1C(=O)C(C(=O)c2cc(Cl)cs2)c2cc(F)c(Cl)cc21` (configuration not stated), the AC50 was 85.2 µM (active). `CCCCCCC(=O)O` was tested, and the outcome was “inactive”. `ClC1=C(Cl)C(Cl)(Cl)C(Cl)=C1Cl` was tested, and the outcome was “inactive”. `COCC(C)OCC(C)O` (configuration not stated) was tested, and the outcome was “inactive”. For `C[C@@H]1C[C@H]2[C@@H]3CCC4=CC(=O)C=C[C@]4(C)[C@@]3(F)[C@@H](O)C[C@]2(C)[C@@]1(O)C(=O)COP(=O)(O)O`, the outcome was “inactive”. With `CCCCC(CC)COC(=O)CCCCC(=O)OCc1ccccc1` (configuration not stated) the outcome was “inactive”. In the case of `O=C(O)Cc1cc(I)c(Oc2cc(I)c(O)c(I)c2)c(I)c1`, the outcome is reported as “inactive”. In the case of `CCC(=C(c1ccc(O)cc1)c1ccc(OCCN(C)C)cc1)c1ccccc1`, the outcome is reported as “inactive”. With `CCc1nn(C2CCCCC2)c2cc(C3(C#N)CCC(C(=O)O)CC3)ccc12` (configuration not stated) the AC50 was 33.8 µM (active). `CCCCCCCCOC(=O)CCCCCCCCC(=O)OCCCCCCCC` was tested, and the outcome was “inactive”. With `Oc1cccc(O)c1` the outcome was “inactive”. In the case of `CCc1ccc(CCOc2ccc(CC3SC(=O)NC3=O)cc2)nc1` (configuration not stated), the outcome is reported as “inactive”. With `OCCC(F)(F)C(F)(F)C(F)(F)C(F)(F)C(F)(F)C(F)(F)C(F)(F)C(F)(F)F` the outcome was “inactive”. In the case of `O=C(O)c1ccccc1C(c1ccc(O)cc1)c1ccc(O)cc1`, the outcome is reported as “inactive”. `CCCCCCCCCCCCc1ccccc1S(=O)(=O)O` was tested, and the outcome was “inactive”. In the case of `Cc1oc(-c2ccccc2)nc1CCOc1ccc(C[C@H](Nc2ccccc2C(=O)c2ccccc2)C(=O)O)cc1`, the outcome is reported as “inactive”. For `c1ccc2c(c1)ccc1ccccc12`, the outcome was “inactive”. In the case of `CCCCC(CC)COC(=O)CCCCC(=O)OCC(CC)CCCC` (configuration not stated), the outcome is reported as “inactive”. For `CC(C)CCCCCCOC(=O)CCCCC(=O)OCCCCCCC(C)C`, the outcome was “inactive”. With `COc1ccc([N+](=O)[O-])cc1N` the outcome was “inactive”. For `Cc1cc(CCN2CCN(c3nsc4ccccc34)CC2)cc2c1NC(=O)CC2(C)C`, the outcome was “inactive”. In the case of `CCCOc1sc(C(=O)N2CCC(c3cc(CN)ccc3F)CC2)c(C)c1Br`, the outcome is reported as “inactive”.
